{
  "source": "PubChem BioAssay (NCATS)",
  "note": "Inconclusive results are not listed. Where a call stands in place of a potency, no number is given. Active and inactive are the calls of the source. Calls come from the whole dose curve; as a rule, active = well fitted inhibition curve with a large enough effect; inconclusive = small, poorly fitted or top-dose-only effect; inactive = flat fitted curve, though single readings scatter.",
  "data": [
    {"tested_on": "CRL-7250", "test": "qHTS assay to identify novel small-molecules to repurpose for Merkel cell carcinoma treatment (AID 1296009); note: nearly all actives have a fitted effect of over 60% in size", "settings": "MCC and control cell lines, CellTiter-Glo viability, 72 h; series mostly up to 92 µM", "outline": "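Viability readout: ATP luminescence (CellTiter-Glo) after 72 hr drug exposure at 37 degree celsius. Dose-response format was 8 points for NPC and 11 points for MIPE; data normalized to in-plate controls.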", "values": [
      {"smiles": "Cn1nccc1-c1ccccc1Oc1ccc(S(=O)(=O)Nc2nccs2)cc1C#N", "Potency": "inactive"},
      {"smiles": "CC1(C)O[C@@]2(C)CC[C@@H]1C[C@@H]2OC1OC(CO)C(O)C(O)C1O", "note": "(stereo not given in full)", "Potency": "inactive"},
      {"smiles": "O=S(=O)(Nc1ccccn1)c1ccc(N=Cc2c(O)[nH]c3ccc4ncsc4c23)cc1", "outcome": "inactive [at 9.27 µM]"},
      {"smiles": "CC(=O)O[C@H]1C[C@@]2(C)[C@@H](C[C@@H](O)[C@H]3[C@@]4(C)CC[C@@H](O)[C@@H](C)[C@@H]4CC[C@@]32C)/C1=C(\\CCC=C(C)C)C(=O)O", "Potency": "inactive"},
      {"smiles": "CC1CCCCCCCc2cc(O)cc(O)c2C(=O)O1", "note": "(stereo not given)", "Potency": "inactive"},
      {"smiles": "CC1(CO)CC(O)C2(C)CCC3(C)C(=CCC4C5(C=O)CCC(OC6OC(C(=O)O)C(O)C(O)C6OC6OC(C(=O)O)C(O)C(O)C6O)C(C)(C)C5CCC43C)C2C1", "note": "(stereo not given)", "outcome": "inactive [at 9.27 µM]"},
      {"smiles": "O=C(CN1C(=O)C2(CCCC2)NCC1c1cc(F)cc(F)c1)Nc1ccc2c(c1)CC1(C2)C(=O)Nc2ncccc21", "note": "(stereo not given)", "Potency": "inactive"},
      {"smiles": "Cc1cc(Cn2cnc3c2CC(C(=O)O)N(C(=O)C(c2ccccc2)c2ccccc2)C3)ccc1N(C)C", "note": "(stereo not given)", "Potency": "inactive"},
      {"smiles": "CC12CCC3C(C)(C)C(O)CCC3(C)C1Cc1c(oc(C(=O)O)cc1=O)O2", "note": "(stereo not given)", "Potency": "inactive"},
      {"smiles": "O=C(Nc1ccccc1)N1CCN(Cc2ccc3ccccc3n2)CC1", "Potency": "inactive"},
      {"smiles": "CC(CCO)CCC1C2(C)CCCC(C)(C)C2CC[C@@]1(C)O", "note": "(stereo not given in full)", "Potency": "inactive"},
      {"smiles": "CC(=O)N[C@H]1[C@H](O[C@H]2CC[C@@]3(C)C(CC[C@]4(C)C3CC=C3C5CC(C)(C)CC[C@]5(C(=O)O)[C@H](O[C@@H]5O[C@H](CO)[C@@H](O)[C@H](O)[C@H]5O)C[C@]34C)C2(C)C)O[C@H](CO[C@@H]2OC[C@H](O)[C@H](O)[C@H]2O[C@@H]2OC[C@@H](O)[C@H](O)[C@H]2O)[C@@H](O)[C@@H]1O", "note": "(stereo not given in full)", "outcome": "inactive [at 9.27 µM]"},
      {"smiles": "OC[C@H]1O[C@@H](O[C@H]2[C@H](OCCc3ccccc3)O[C@H](CO)[C@@H](O)[C@@H]2O)[C@H](O)[C@@H](O)[C@@H]1O", "Potency": "inactive"},
      {"smiles": "CNC(C)C(=O)NC(C(=O)N1CCCC1C(=O)Nc1cccc2ncccc12)C(C)C", "note": "(stereo not given)", "Potency": "inactive"},
      {"smiles": "COc1ccc(/C=C/C(=O)O[C@H]2[C@@H]3C=CO[C@@H](O[C@@H]4O[C@H](CO)[C@@H](O)[C@H](O)[C@H]4O)[C@@H]3[C@@]3(CO)O[C@@H]23)cc1O", "Potency": "inactive"},
      {"smiles": "CCOC(=O)c1ccc(NC2CCCCC2)c(N)c1", "Potency": "inactive"},
      {"smiles": "O=C(O)c1cccc(C(=O)CCC2OC(n3cnc4c(=O)[nH]cnc43)C(O)C2O)c1", "note": "(stereo not given)", "Potency": "inactive"},
      {"smiles": "O=C(/C=C/c1ccccc1)O[C@@H]1[C@@H](CO)O[C@@](CO)(O[C@H]2O[C@H](CO)[C@@H](O)[C@H](O)[C@H]2O)[C@H]1O", "Potency": "inactive"},
      {"smiles": "COC1CC(=O)C23C(=O)NC(CC(C)C)C2C(C)C(C)=CC3/C=C(\\C)CCC1O", "note": "(stereo not given)", "Potency": "inactive"},
      {"smiles": "C=C1CCC2C(C)(C)CCC[C@]2(C)[C@H]1CC/C(C)=C/C(=O)O", "note": "(stereo not given in full)", "Potency": "inactive"},
      {"smiles": "C=C[C@@](C)(CCC=C(C)C)O[C@@H]1O[C@H](CO[C@@H]2OC[C@H](O)[C@H](O)[C@H]2O)[C@@H](O)[C@H](O)[C@H]1O", "Potency": "inactive"},
      {"smiles": "O=c1c2cccnc2n(-c2cccc([N+](=O)[O-])c2)c(=O)n1Cc1ccncc1", "Potency": "inactive"},
      {"smiles": "C[C@H](N)C(=O)N[C@@H](Cc1ccc(O)cc1)C(=O)N1CCC[C@H]1C(=O)NCC(=O)N[C@@H](CCCCN)C(=O)N[C@@H](Cc1ccccc1)C(N)=O", "outcome": "inactive [at 9.27 µM]"},
      {"smiles": "COc1cc(NC(=O)c2cccc(-n3cc(NC(=O)Nc4cccc(C)c4)cn3)c2)cc(OC)c1OC", "Potency": "inactive"},
      {"smiles": "C=C[C@]1(C)C=C2CCC3C(C)(CCC[C@@]3(C)C(=O)O)C2CC1", "note": "(stereo not given in full)", "Potency": "inactive"},
      {"smiles": "O=C(/C=C/c1ccccc1)OC[C@H]1O[C@@H](OC(=O)c2cc(O)c(O)c(O)c2)[C@H](O)[C@@H](O)[C@@H]1O", "Potency": "inactive"},
      {"smiles": "C[C@@H]1C[C@@H](O)[C@@]2(CO)C(CO)=CCC[C@@H]2[C@@]12C[C@@H](c1ccoc1)OC2=O", "Potency": "inactive"},
      {"smiles": "C=C1C(O)CCC2(C)CC3(OC)OC(=O)C(C)=C3CC12", "note": "(stereo not given)", "Potency": "inactive"},
      {"smiles": "COc1cccc(C(=O)N2CCN(C(=O)COc3cccc(C)c3)CC2)c1OC", "Potency": "inactive"},
      {"smiles": "CCCC(=O)Nc1cccc(NC(=O)c2ccccc2Br)c1", "Potency": "inactive"},
      {"smiles": "CCOC(=O)COc1ccc2c(c1)C[C@@H](NC[C@H](O)c1cccc(Cl)c1)CC2", "Potency": "inactive"},
      {"smiles": "CC12CC34C=CC(=O)C(C)(CCC(=O)O)C3C(CC1C4)O2", "note": "(stereo not given)", "Potency": "inactive"},
      {"smiles": "Cc1nc(C(=O)N2CCC[C@H]2Cc2nnc(-c3ccccc3)o2)c(-c2ccccc2F)s1", "Potency": "inactive"},
      {"smiles": "COc1cc2ncnc(Nc3cccc(O)c3)c2cc1OC", "Potency": "inactive"},
      {"smiles": "COC(=O)C(CC1CCCC1)c1ccc(S(C)(=O)=O)cc1", "note": "(stereo not given)", "Potency": "inactive"},
      {"smiles": "OC[C@@]1(O)CO[C@@H](OC[C@H]2O[C@@H](Oc3ccccc3)[C@H](O)[C@@H](O)[C@@H]2O)[C@@H]1O", "Potency": "inactive"},
      {"smiles": "CC(=O)OC1(C)CC(O)C2(O)C=COC(OC3OC(CO)C(O)C(O)C3O)C12", "note": "(stereo not given)", "Potency": "inactive"},
      {"smiles": "O=C(O)Cc1cc(I)c(Oc2ccc(O)c(I)c2)c(I)c1", "Potency": "inactive"},
      {"smiles": "Cc1nnc(-c2ccc3occ(-c4ccc(S(C)=O)cc4)c3c2)o1", "note": "(stereo not given)", "Potency": "inactive"},
      {"smiles": "COC(=O)c1[nH]c(=O)c2ccccc2c1-c1ccc[nH]1", "Potency": "inactive"}
    ]}
  ]
}
